Drawing on PubChem BioAssay AID2316 (Broad Institute, 2010), this text covers activation for 41 molecules.

Fewer than 10 of roughly 29,000 compounds were called active. The rule behind the calls is not given here. These entries were drawn from the full list.

The nature of this assay: reversal of PD-1 mediated T-cell inhibition, primary screen, luminescence, primary human CD4 T cells, PD-L1 beads (AID 2316).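 Note: 0% = median vehicle wells and 100% = positive control.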 The note with it: CellTiter-Glo 96 h, stronger effect = higher value. On the technique in general: Cellular ATP, detected with luciferase, serves as a proxy for viable cell number.
`COc1ccc(NC(=O)Nc2ccc3c(c2)CC(=O)N([C@H](C)CO)C[C@H](C)[C@H](CN(C)Cc2ccncc2)O3)cc1`: the activation is 0.119% (inactive).

Take `CC(=O)Nc1ccc(Nc2c3c4c(cccc4[nH]c2=O)C(=O)c2ccccc2-3)cc1`: the activation was -3.04% (inactive).

Take `Cc1noc(C)c1S(=O)(=O)Nc1ccc2c(c1)CC(=O)N([C@@H](C)CO)C[C@H](C)[C@@H](CN(C)S(=O)(=O)c1cn(C)cn1)O2`: the activation was 1.24% (inactive).

Consider `C[C@H]1CN([C@@H](C)CO)C(=O)c2cccc(NS(=O)(=O)c3ccc(F)cc3)c2O[C@@H]1CN(C)C`, for which the activation is 0.422% (inactive).

Turning to `Cc1ccc(S(=O)(=O)Nc2ccc3c(c2)C(=O)N([C@H](C)CO)C[C@H](C)[C@H](CN(C)S(C)(=O)=O)O3)cc1`, the activation was 0.318% (inactive).

For the molecule `COc1ccc(NC(=O)Nc2cccc3c2O[C@H](CN(C)C(=O)Nc2ccc(F)cc2)[C@@H](C)CN([C@@H](C)CO)C3=O)cc1`, the activation is 1.83% (inactive).

Take `COc1ccc(NC(=O)N(C)C[C@@H]2OCCCC[C@@H](C)Oc3ccc(NC(=O)NC4CCCCC4)cc3C(=O)N([C@H](C)CO)C[C@@H]2C)cc1`: the activation is 0.764% (inactive).

In the case of `CCOc1ccc(NC(=O)CSc2nccc(C)n2)cc1`, the activation was 1.48% (inactive).

Take `Cc1ccc(C)c(NC(=O)CSc2nc(C)nc3sc(C)c(C)c23)c1`: the activation was 0.586% (inactive).

In the case of `CC(C)(C)c1ccc(S(=O)(=O)NCC(=O)Nc2ccc(F)cc2)cc1`, the activation was -2.51% (inactive).

For `COC(=O)c1c(NC(=O)COc2ccc(C(C)C)c(C)c2)sc2c1CCC2`, the activation was 0.596% (inactive).

For `O=S(=O)(c1ccccc1)c1nc(-c2ccccc2F)oc1NCc1cccnc1`, the activation is -0.501% (inactive).

For the molecule `COc1ccccc1N(CC(=O)Nc1ccc(C(F)(F)F)cc1)S(C)(=O)=O`, the activation is 0.0709% (inactive).

In the case of `C[C@@H]1CN([C@H](C)CO)C(=O)c2cccc(NC(=O)c3ccncc3)c2O[C@@H]1CN(C)C`, the activation is 0.1% (inactive).

Regarding `Cc1ccc(S(=O)(=O)Nc2ccc3c(c2)CC(=O)N([C@H](C)CO)C[C@@H](C)[C@H](CN(C)S(=O)(=O)c2c(C)noc2C)O3)cc1`, the activation was 0.836% (inactive).

For the molecule `O=C(NCc1ccccn1)C(=O)Nc1cccc(Cl)c1Cl`, the activation is 2.26% (inactive).

Regarding `COC1OC(O)C(O)C12CC[C@@]1(O2)[C@H](C)C[C@H]2OC(=O)[C@@]3(C)CCC[C@]1(C)C23` (stereo partly specified), the activation was 0.449% (inactive).

Turning to `Cc1ccc(S(=O)(=O)CCC(=O)Nc2ccc(Cl)cc2)cc1`, the activation is 0.811% (inactive).

In the case of `Cc1ccc(C(=O)O)cc1S(=O)(=O)NCC1CCCO1` (stereo unspecified), the activation was -0.751% (inactive).

On to `COc1ccc(NC(=O)Nc2ccc3c(c2)CC(=O)N([C@@H](C)CO)C[C@H](C)[C@H](CN(C)C(=O)Nc2ccc4c(c2)OCO4)O3)cc1`, for which the activation was 0.0102% (inactive).

Regarding `COc1ccc2nc3c(nc2c1)C(=O)c1ccccc1C3=O`, the activation is 0.69% (inactive).

Take `C[C@H](CO)N1C[C@H](C)[C@@H](CN(C)Cc2ccccc2)Oc2c(NC(=O)CCCCCC(=O)Nc3ccccc3N)cccc2C1=O`: the activation is -2.46% (inactive).

Take `Cc1ccc(S(=O)(=O)N(C)C[C@H]2Oc3ccc(NC(=O)Cc4cn(C)c5ccccc45)cc3CC(=O)N([C@@H](C)CO)C[C@H]2C)cc1`: the activation is -0.47% (inactive).

As for `C/C=C(/C)C(=O)O[C@H]1CC(C)(C)C[C@H]2C3=CCC4[C@@]5(C)CC[C@H](O[C@@H]6O[C@H](C(=O)O)[C@@H](O[C@@H]7O[C@H](CO)[C@H](O)[C@H](O)[C@H]7O[C@@H]7O[C@H](CO)[C@@H](O)[C@H](O)[C@H]7O)[C@H](O)[C@H]6O[C@@H]6O[C@@H](C)[C@H](O)[C@@H](O)[C@H]6O)C(C)(C)C5CC[C@@]4(C)[C@]3(C)[C@@H](OC(C)=O)[C@@H](O)[C@@]12COC(C)=O` (stereo partly specified), the activation is -14.9% (inactive).

Turning to `C[C@@H]1CCCCO[C@H](CN(C)Cc2ccncc2)[C@@H](C)CN([C@H](C)CO)C(=O)c2cc(NC(=O)CCCN(C)C)ccc2O1`, the activation was 0.961% (inactive).

For `Cc1cc(C)c(C(=O)CSc2nc(C)cc(=O)[nH]2)c(C)c1`, the activation is 1.17% (inactive).

Regarding `CS(=O)(=O)N(CC(=O)N1CCOCC1)c1ccc2c3c(cccc13)CC2`, the activation is 0.857% (inactive).

Take `COc1cc(C2OC(c3cc(OC)c(OC)c(OC)c3)C(C)C2C)cc(OC)c1OC` (stereo unspecified): the activation is 0.69% (inactive).

Regarding `Cc1noc(C)c1NC(=O)N(C)C[C@H]1Oc2ccc(NS(=O)(=O)c3ccc(F)cc3)cc2C(=O)N([C@@H](C)CO)C[C@H]1C`, the activation was 2.2% (inactive).

Turning to `COc1ccc(NC(=O)N(C)C[C@H]2Oc3c(NC(=O)Nc4cccc5ccccc45)cccc3C(=O)N([C@@H](C)CO)C[C@H]2C)cc1`, the activation was 0.624% (inactive).

As to `CC(=O)Oc1ccc2occ(C(=O)c3cc4ccccc4o3)c2c1`, the activation is -0.284% (inactive).

On to `CS(=O)(=O)N(CC(=O)Nc1cc(C(F)(F)F)ccc1Cl)c1ccc(Br)cc1`, for which the activation was -0.295% (inactive).

As to `C[C@H]1CN([C@@H](C)CO)C(=O)c2cccc(NC(=O)C3CCOCC3)c2O[C@@H]1CN(C)C`, the activation was 0.0381% (inactive).

`C[C@@H]1CN([C@@H](C)CO)C(=O)Cc2cc(NC(=O)CCCCCC(=O)Nc3ccccc3N)ccc2O[C@@H]1CN(C)C(=O)NC1CCCCC1`: the activation was 0.434% (inactive).

With `C[C@@H]1CN([C@H](C)CO)C(=O)c2cc(NC(=O)Nc3ccc4c(c3)OCO4)ccc2O[C@H]1CN(C)C(=O)Nc1ccccc1`, the activation is 0.77% (inactive).

`Cn1nc(C(=O)O)c2ccccc2c1=O`: the activation is -0.137% (inactive).

Turning to `COc1ccc(S(=O)(=O)N(C)CC(=O)Nc2cccc(C(F)(F)F)c2)cc1OC`, the activation is -1.43% (inactive).

In the case of `CCCCCC(O)c1cccc(OCc2ccc3ccccc3n2)c1` (stereo unspecified), the activation is 5.54% (inactive).

As for `C[C@H]1CN([C@@H](C)CO)C(=O)c2cccc(NC(=O)c3ccncc3)c2O[C@H]1CN(C)C`, the activation is 2.81% (inactive).

Turning to `O=C(O)C1CC=CCC1C(=O)Nc1ccc(C(=O)N2CCCCC2)c(Cl)c1` (stereo unspecified), the activation was 2.23% (inactive).

In the case of `Cc1ccc(S(=O)(=O)N(C)C[C@@H]2Oc3c(NC(=O)C4CCCCC4)cccc3C(=O)N([C@H](C)CO)C[C@H]2C)cc1`, the activation was 1.48% (inactive).
